Compounds with a hit are over-represented: about 2.7% of the library has one in this group of screens.
Peg3 prom inh-1: Peg3 promoter activity inhibition; inhibition, % at 20 µM; HeLa PEG-Prom luciferase reporter, luminescence, overnight; 1.7% of 360,000 active;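 active = inhibition of at least 50% at 20 µM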
HIF-2a inh: inhibitors of HIF-2a | 786-0 RCC cells HIF-2a reporter, luciferase luminescence, overnight | inhibition, % at 18.8 µM | 0.72% of 360,000 active | AID 624352;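 active = inhibition of the luminescence signal of 40% or more relative to plate controls, in a single-dose primary screen at 18.75 µM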
CF NFkB block: cystic fibrosis NF-kB activation inhibition; AID 588850; inhibition, % at 5 µM; KKLEB NF-kB-GFP reporter, PAF-induced, GFP fluorescence overnight; 0.86% of 360,000 active;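 active = at least 50% inhibition at 5 µM, scaled per plate between neutral and stimulator controls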;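 note: PAF is a Pseudomonas aeruginosa culture filtrate used as stimulus; plate controls were PAF-stimulated DMSO wells for no effect and unstimulated DMSO wells for full effect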
KKLEB tox: counter-screen for CF NF-kB inhibitors: cytotoxicity; KKLEB CF airway cells viability, ATPlite luminescence, overnight; active compounds read low; cells stimulated with P. aeruginosa culture filtrate; 0.36% of 360,000 active; activity change (cytotoxicity), % at 5 µM;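 active = corrected activity change at or below -50% at 5 µM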
MITF TRPM1 inh: inhibitors of MITF-driven TRPM1 promoter in melanoma cells; SK-MEL-5 TRPM1 promoter luciferase, 24 h; 0.83% of 330,000 active; inhibition, % at 12.5 µM; AID 488899;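 active = mean inhibition across replicates of 60% or more, whatever share of single replicates reaches that level; inconclusive = some that reach 60%, reason not given; inactive = mean inhibition across replicates below 60%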
Shn3 inh set2: Schnurri-3 reporter inhibition in Clone20 osteoblasts; Clone20 osteoblast Shn3 3'UTR firefly luciferase, 24 h; inhibition, % at 12.5 µM; 0.52% of 360,000 active;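 active = mean inhibition of at least 75% with every replicate also reaching 75%; inconclusive = mean inhibition at least 75% but some replicate below; inactive = mean inhibition below 75%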;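 note: 0% = median of neutral control wells and 100% = pilot-screen positive control compound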
Peg3 prom inh-2: Peg3 promoter inhibition confirmation; shares compounds with Peg3 prom inh-1; HeLa PEG-Prom luciferase reporter, luminescence, overnight; inhibition, % at 20 µM; 84% of 1,300 active;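 active = at 20 µM dose, 40% or more inhibition averaged across four replicates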
An asterisk follows results filed as active; ? = inconclusive; . = not tested or not shown.

SMILES | Peg3 prom inh-1 | HIF-2a inh | CF NFkB block | KKLEB tox | MITF TRPM1 inh | Shn3 inh set2 | Peg3 prom inh-2
COc1cc(C(=O)N/N=C(\c2ccccc2)c2ccccn2)cc(OC)c1OC | 107.0* | 28.9 | 15.8 | 1.8 | 78.4* | 88.6* | 80.7*
Cc1cc(C)c(CN2CCN(CCCn3cnc(C(=O)Nc4ccc(C)c(C)c4)n3)CC2)c(C)c1 | 97.9* | -20.4 | 35.4 | -37.3 | 84.2* | 5.3 | 96.6*
O=C(O)CN1C(=O)/C(=C\c2ccccc2OCc2ccc(Cl)cc2Cl)SC1=S | 55.3* | 65.7* | -19.7 | 10.9 | 2.7 | 36.1 | 65.1*
CCOC(=O)c1cccc(Nc2nc(-c3cccnc3)nc3ccccc23)c1 | 63.2* | -8.4 | 12.0 | -13.5 | 19.7 | 24.9 | 90.3*
COc1ccc(C(=O)Nc2cccc(C(=O)N/N=C/c3ccc(OC)cc3OC)c2)cc1 | 74.2* | 58.5* | -10.1 | 7.0 | 54.1 | 9.8 | 77.2*
N=c1n(CCN2CCCCC2)c2ccccc2n1CC(O)c1ccc(Cl)c(Cl)c1 (stereo unspecified) | 116.8* | -6.5 | 21.9 | -14.2 | ? | 6.8 | 99.7*
CC(Oc1ccccc1)C(=O)NNC(=O)c1ccccn1 (stereo unspecified) | 15.7 | 12.9 | 3.1 | -5.5 | 3.1 | 16.0 | .
COc1ccc(CN2C(=O)CN(S(C)(=O)=O)CC2(C)C(=O)Nc2c(C)cccc2C)cc1OC (stereo unspecified) | . | 10.5 | . | . | . | . | .
Cn1c(CNc2cccc(Cl)c2)nnc1SCC(=O)OC1CCCCC1 | 13.9 | 17.7 | 3.5 | -7.6 | -1.5 | 8.8 | .
Cc1c(N2C(=O)/C(=C\c3ccccc3O)SC2=S)c(=O)n(-c2ccccc2)n1C | 16.9 | 4.7 | -14.7 | 14.4 | 21.6 | -10.4 | .
NS(=O)(=O)c1ccc(CCNC(=O)c2ccc[nH]c2=S)cc1 | -1.2 | 22.8 | -15.6 | 4.0 | 4.9 | 10.9 | .
COc1ccc(C(O)c2nc(-c3cc(F)cc(Cl)c3)cs2)cc1 (stereo unspecified) | -9.8 | -31.8 | -7.6 | 4.9 | . | -48.2 | .
COc1ccc(C(=O)NNC(=O)c2ccccn2)cc1 | 104.6* | 82.6* | -19.3 | -17.5 | 85.4* | 65.5 | 95.3*
CCOc1ccc(Nc2c3ccccc3nc3ccccc23)cc1 | 84.6* | 35.1 | -41.0 | -8.6 | 16.8 | 62.7 | 84.6*
CC(C)NC(=O)N(C)C[C@H]1Oc2ncc(Br)cc2C(=O)N([C@H](C)CO)C[C@@H]1C | -13.2 | 18.7 | -12.2 | 1.1 | . | -7.2 | .
COc1ccc(C2CC(c3cccs3)=NN2C(=O)c2ccccc2)cc1OC (stereo unspecified) | 8.1 | 9.8 | 2.3 | 5.3 | -7.9 | 4.2 | .
CCNC(=O)C1(C)CCCN(Cc2cccc3c(OC)cc(C(=O)OCC)cc23)C1 (stereo unspecified) | 9.2 | 5.1 | -2.8 | -4.2 | . | -7.8 | .
CCN(CC)CCN(C(=O)c1cc2c(ccc3ccccc32)oc1=O)c1nc2cc3c(cc2s1)OCCO3 | 95.9* | -19.0 | -6.8 | -1.7 | 74.6* | 47.5 | -10.8
O[C@@H]1CN(Cc2cccs2)[C@@H](c2ccc(Cl)cc2)C[C@H]1n1cc(-c2ccc(F)cc2)nn1 | 44.3 | -10.6 | 5.5 | -14.8 | . | 5.6 | .
CC1=NN(c2nc(-c3ccc(C)cc3)cs2)C(=O)C1N=Nc1ccc(C(N)=O)cc1 (stereo unspecified) | 102.4* | 6.9 | 76.1* | -66.1* | 101.6* | 65.7 | 30.4
Cc1ccc(-n2nc3c(N4CCC(C(=O)NCCc5cccs5)CC4)nnc(C)c3c2C)cc1 | 59.8* | 8.3 | 32.9 | -13.9 | 88.6* | 53.2 | 36.7
N#C/C(=C/c1ccc(N2CCOCC2)o1)c1ccc(Br)cc1 | -146.5 | -126.9 | -51.0 | -3.5 | -60.8 | 54.9 | .
CCCCNC(=O)C1(C)CCN1Cc1cccc2c(OC)cc(C(=O)OCC)cc12 (stereo unspecified) | 57.4* | 14.3 | 30.9 | -9.0 | . | 43.7 | 36.9
Cc1cccc(C)c1NC(=O)C(c1cc2ccccc2o1)N1CCC(c2ccccc2)CC1 (stereo unspecified) | . | -0.9 | . | . | . | . | .
Cc1ccc(C)c(CN2CCC(CNC(=O)Nc3ccc(F)c(Cl)c3)CC2)c1 | 67.6* | 7.6 | 15.5 | -14.7 | 36.8 | 14.9 | 98.3*
CC(=O)c1ccc(Nc2nc(C(N)Cc3ccc(Cl)cc3)cs2)cc1 (stereo unspecified) | 56.2* | 0.7 | -18.9 | -17.4 | . | 9.0 | 72.3*
COc1cc(NC(=O)c2ccccc2)ccc1NC(=O)c1cc2ccccc2o1 | 28.6 | -3.8 | 26.6 | -15.4 | -10.2 | 46.1 | .
Cc1cc(C)cc(NC(=O)Cn2c(=O)oc3cc(S(=O)(=O)N4CCC(C)CC4)ccc32)c1 | 68.4* | 10.6 | 18.9 | 3.0 | . | 28.7 | 43.8*
